These results are taken from PubChem BioAssay (Tox21).

Records with an inconclusive call do not appear. Activity calls are given as the source filed them. Calls come from the whole dose curve; as a rule, active = well fitted cell-killing curve with a large enough effect in the repeat runs; inconclusive = weak or mixed curves, or effect the other way; inactive = flat fitted curve, though single readings scatter.

The nature of this test: qHTS RealTime-Glo MT Cell Viability Assay in HepG2 cells - 40 hour (AID 1224870). Note: nearly all actives have a fitted effect of over 50% in size. Particulars: RealTime-Glo luminescence; series mostly up to 76.8 µM. The essentials:
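HepG2 cells (600/well) mixed with RealTime-Glo MT reagent, settled 5 h at 37 C/5% CO2 before compound addition. Nonlytic NanoLuc luminescence from viable-cell prosubstrate reduction read repeatedly during 40 h treatment at 37 C.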
Take `CC1(C)NC(=O)NC1=O`: the compound was classed as inactive.

For `CCCCCCCCCCN`, the compound was called inactive.

Consider `C[Si]1(C)O[Si](C)(C)O[Si](C)(C)O[Si](C)(C)O1`, for which the outcome was inactive.

In the case of `O=C(O)/C=C/C(=O)O`, the compound was classed as inactive.

Turning to `CC(C)OC(=O)COc1ccc(Cl)cc1Cl`, the compound was classed as inactive.

Take `O=C(OCC1CCC2OC2C1)C1CCC2OC2C1` (stereo unspecified): the result was inactive.

`O=C1c2ccccc2CCc2ccccc21`: the compound was called inactive.

For `Nc1nc(N)nc(-c2ccccc2)n1`, the outcome was inactive.

For the compound `C[C@]12CC[C@@H]3c4ccc(O)cc4CC[C@H]3[C@@H]1C[C@@H](O)[C@@H]2O`, the outcome was inactive.

With `CCO[Si](CCC#N)(OCC)OCC`, the compound was called inactive.

Take `O=C1CCCC1`: the outcome was inactive.

For the compound `O=C(O)c1ccc(S(=O)(=O)N(Cl)Cl)cc1`, the call was inactive.

With `CCCCCCCCCCCCCCCCO`, the outcome was inactive.

Take `CC(C)CC(=O)CC(C)CC(C)C` (stereo unspecified): the outcome was inactive.

With `C=C(C)CNCC`, the compound was classed as inactive.

Consider `CNC(=O)Oc1ccc2c(c1)[C@]1(C)CCN(C)[C@@H]1N2C`, for which the outcome was inactive.

Take `C=Cc1ccc(C)cc1`: the call was inactive.

For `O=c1[nH]cnc2[nH]ncc12`, the compound was called inactive.

`CCOCC(=O)O`: the compound was called inactive.

For the compound `COc1ccccc1OCC(O)CO` (stereo unspecified), the call was inactive.

In the case of `CCCCCCCC=O`, the result was inactive.

As to `CC(=O)Oc1ccc(C)cc1`, the outcome was inactive.

`CSc1ccc(Cl)cc1`: the compound was classed as inactive.

`CN1C(=O)CC[C@H]1c1cccnc1`: the compound was called inactive.

`C=CC(=O)OCCC(=O)O`: the compound was classed as inactive.

Take `CNC(=S)N(C)C`: the call was inactive.

For `CCCOC(=O)c1ccccc1`, the result was inactive.

With `Cc1ccc(S(=O)(=O)N=C=O)cc1`, the call was inactive.

For the compound `Cc1ccc(C(C)C)c(O)c1`, the outcome was inactive.

`CCNc1cccc(C)c1`: the result was inactive.

Consider `CCCCOC(=O)c1ccc(N)cc1`, for which the compound was classed as inactive.
